# From the supplement of paper PMC13380429
# Tested on: Vero E6 infected with SARS-CoV-2
# Assay: inhibition of SARS-CoV-2 cytopathic effect; higher = more antiviral protection, active = above 15
# Conditions: 1 nM; 48 h
row,SMILES,inhibition of SARS-CoV-2 cytopathic effect
1,O=C(O)c1ccc(/C=C2\SC(=S)N(c3cccc(C(F)(F)F)c3)C2=O)cc1,-0.08% (inactive)
2,Cc1ccccc1/N=N/c1ccc(/N=N/c2c(O)ccc3ccccc23)c(C)c1 [sudan-IV],8.71% (inactive)
3,C[C@H]1COc2c(C3(N)CC3)c(F)cc3c(=O)c(C(=O)O)cn1c23 [pazufloxacin],-5.2% (inactive)
4,O=C(c1cccc(Br)c1)N1CCC(N2CCCC2)CC1,-0.38% (inactive)
5,CC[C@@H](C)Nc1cc(C(=O)N[C@H]2C[C@H]3CC[C@@H](C2)N3c2ccc(C(=O)C3CC3)cn2)c(C)cc1C(N)=O,1.52% (inactive)
6,COc1ccc(CCNCc2ccc(OCc3ccc(Cl)nc3)c(OC)c2)cc1OC,-1.43% (inactive)
7,CC(=O)NNC(=O)N1Cc2ccccc2Oc2ccc(Cl)cc21,-0.04% (inactive)
8,CN1CCC(=C2c3ccccc3C=Cc3ccccc32)CC1 [cyproheptadine],1.35% (inactive)
9,CCCn1c(=O)c2[nH]c(-c3cnn(Cc4cccc(C(F)(F)F)c4)c3)nc2n(CC)c1=O,1.43% (inactive)
10,Cc1nc(Nc2ncc(C(=O)Nc3c(C)cccc3Cl)s2)cc(N2CCN(CCO)CC2)n1 [dasatinib],1.14% (inactive)
11,Cc1cc(N2CCOCC2)ccc1Nc1nc(NC2CCCCC2)c2nc[nH]c2n1,-1.92% (inactive)
12,Clc1ccc(-c2nc3sccn3c2/C=N/OCc2ccc(Cl)c(Cl)c2)cc1,-0.5% (inactive)
13,"CCCn1c(=O)c2nc(-c3ccccc3)[nH]c2n(CCC)c1=O [1,3-dipropyl-8-phenylxanthine]",-3.41% (inactive)
14,CCOc1ccccc1C(=O)O [2-ethoxybenzoic-acid],2.67% (inactive)
15,Cc1cc(C)c(S(=O)(=O)n2cc(C)cc2C)c(C)c1,-0.12% (inactive)
16,CCCCn1c(=O)c2[nH]c(C34CC5CC(CC3C5)C4)nc2n(CCCO)c1=O,1.96% (inactive)
17,Cc1cccc(NC(=O)c2ccc(C(F)(F)F)cc2C(=O)O)n1,0.74% (inactive)
18,COc1ccc(C(=O)N2CCCc3cc(C4=NNC(=O)SC4C)ccc32)cc1OC (stereo unspecified),-1.28% (inactive)

row,SMILES,inhibition of SARS-CoV-2 cytopathic effect
1,O=C(/C=C/c1ccc2ccc(C(F)(F)F)cc2n1)c1ccncc1,1.93% (inactive)
2,CC(C)=CCC/C(C)=C/CC/C(C)=C/CSc1ccccc1C(=O)O [salirasib],2.79% (inactive)
3,N=C1NC(=O)/C(=C/c2ccc(O)cc2)S1 [mirin],-0.65% (inactive)
4,Clc1ccc(C(Cn2ccnc2)OCc2ccsc2Cl)c(Cl)c1 (stereo unspecified) [tioconazole],6.75% (inactive)
5,Cc1cnc(Nc2ccc(OCCN3CCCC3)cc2)nc1Nc1cccc(S(=O)(=O)NC(C)(C)C)c1 [fedratinib],-3.17% (inactive)
6,O=C(O)CC/C=C\C[C@@H]1CO[C@H](c2ccccc2Cl)O[C@@H]1c1ccccc1O (racemic),0.52% (inactive)
7,COc1cc(OC)c(/C=C2/C(=O)Nc3ccccc32)c(OC)c1,2.03% (inactive)
8,Nc1ncnc2c1nc(Br)n2[C@@H]1O[C@@H]2COP(=O)(O)O[C@H]2[C@H]1O [8-bromo-cAMP],2.13% (inactive)
9,CN[C@@H](C)CCC=C(C)C [isometheptene-mucate],-0.09% (inactive)
10,CC1(C)S[C@@H]2[C@H](NC(=O)C(C(=O)O)c3ccccc3)C(=O)N2[C@H]1C(=O)O (stereo partly specified) [carbenicillin],2.76% (inactive)
11,NCC1(CC(=O)O)CCCCC1 [gabapentin],-2.49% (inactive)
12,S=P(N1CC1)(N1CC1)N1CC1 [thiotepa],-0.94% (inactive)
13,COc1cc([C@@H]2c3cc4c(cc3[C@@H](O[C@@H]3O[C@@H]5CO[C@@H](C)O[C@H]5[C@H](O)[C@H]3O)[C@H]3COC(=O)[C@H]23)OCO4)cc(OC)c1O [etoposide],6.79% (inactive)
14,CCN(CC)Cc1nccn1-c1ccc([N+](=O)[O-])cc1C(=O)c1ccccc1Cl [nizofenone],-1.17% (inactive)
15,O=c1[nH]c(=O)n([C@H]2C[C@H](O)[C@@H](CO)O2)cc1Br [broxuridine],1.7% (inactive)
16,NCCc1cc[nH]n1 [betazole],0.58% (inactive)
17,COc1ncc2cc(C(=O)Nc3cc(C(=O)NCc4cccc(Cl)c4)ccc3Cl)c(=O)[nH]c2n1,-2.51% (inactive)
18,c1ccc2c(c1)CN1CCCC1=N2 [desoxypeganine],-4.75% (inactive)
